A number with no mark means an inactive call. Inconclusive results are not listed. Where a call stands in place of a potency, no number is given. Active and inactive are the calls of the source. Unless noted, calls come from the whole dose curve; as a rule, active = well fitted curve in the direction sought with a large enough effect; inconclusive = small, poorly fitted or top-dose-only effect, or another doubt; inactive = no such curve, though single readings can be large; an effect the other way counts as inactive or inconclusive.
Assays:
[1] = Validation qHTS assay for inhibitors of Activation Induced Cytidine Deaminase (AID): UDG Counterscreen signal (AID 1347427)
Outline: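 Fluorescence at 560 nm excitation, 665 nm emission reports UDG signal after 250 mM NaOH (2x) addition and 30 min. Enzymes (AID 1 uM, UDG 2 U/mL, at 4/3x) preincubated 10 min with compound, then 4 h with 4x 250 nM DJC20/DJC23 substrate at room temperature.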

[2] = target: Single-stranded DNA cytosine deaminase (Homo sapiens) (UniProt Q9GZX7); assay: Validation qHTS assay for inhibitors of Activation Induced Cytidine Deaminase (AID): AID signal (AID 1347429)
Outline: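 AID+UDG coupled FRET deamination; cpds up to 114 uM final; DJC20/DJC23 substrate, 4 hr RT; NaOH stop, 30 min RT; read Ex 540/Em 590.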

[3] = Primary qHTS for inhibitors of La Crosse Virus (LACV) - induced cell death in SH-SY5Y cells (AID 1508616);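 note: top concentration of the series differs between compounds; higher means more rescue of cells from virus-induced death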
Outline: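 Cytopathicity rescue screen: compounds pinned onto SH-SY5Y cells, which are then infected with LACV (MOI 0.01) and held 6 days at 37C. Percent activity is scaled between infected DMSO control and uninfected DMSO control.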

[4] = target: Calcium and integrin-binding protein 1 (Homo sapiens) (UniProt Q99828); assay: Primary qHTS for Identification of Calcium Integrin Binding Protein 1 (CIB1) Competitor (AID 1508620);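 note: GST tagged CIB1 binding a fluorescein labelled alphaIIb integrin peptide tracer; top concentration of the series differs between compounds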
Outline: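 CIB1-GST (1 uM final) and compound incubated 15 min at room temperature before adding FITC-alphaIIb peptide tracer (100 nM final). Competition for binding read by fluorescence polarization (ex 480, em 540) after another 15 min at room temperature.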

[5] = Primary qHTS for small molecule stabilizers of the endoplasmic reticulum resident proteome: Secreted ER Calcium Modulated Protein (SERCaMP) assay (AID 1508630)
Outline: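 The SH-SY5Y reporter protocol was run at 3 concentrations up to 38.3 uM (primary) or 11 concentrations (follow-up): 16 h compound, 100 nM thapsigargin for 4 h, then extracellular luciferase luminescence.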

[6] = Primary qHTS for inhibitors of nuclear receptor binding SET domain protein 2 (NSD2) in an isogenic RCH-ACV NSD2 p.E1099K mutant (9B) (AID 1645876); note: nearly all actives have a fitted effect of over 70% in size; note: potency is the fitted concentration of half-maximal effect
[7] = Primary qHTS for inhibitors of nuclear receptor binding SET domain protein 2 (NSD2) in an RCH-ACV wild type WT cells (2C) (AID 1645877); note: nearly all actives have a fitted effect of over 70% in size; note: potency is the fitted concentration of half-maximal effect
[8] = target: Calcium and integrin-binding protein 1 (Homo sapiens) (UniProt Q99828); assay: Validation qHTS for Identification of Calcium Integrin Binding protein 1 (CIB1) Competitor (AID 1508618)
Outline: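 In this qHTS validation, the LOPAC set (up to 114 uM) was tested for blocking CIB1 binding to a fluorescein-tagged alphaIIb peptide, with FP detection at 480/540 nm.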

Papain (Carica papaya) = Papain (Carica papaya) (UniProt P00784); assay: Primary qHTS assay for inhibitors of the protease papain (AID 1645873);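 note: papain turnover of Z-FR-AMC read as the AMC fluorescence gain over 10 min; series mostly up to about 50 µM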
[9] = target: Cytochrome P450 2D6 (Homo sapiens) (UniProt P10635); assay: Cytochrome P450 family 2 subfamily D member 6 (CYP2D6) small molecule antagonists: luciferase biochemical (cell-free) qHTS assay (AID 1645840; active = well fitted curve in the direction sought with a large enough effect in the repeat runs; an effect the other way counts as inactive or inconclusive; note: potency is the fitted concentration of half-maximal effect; nearly all actives have a fitted effect of over 55% in size)
Outline: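 P450-Glo CYP2D6 system: proluciferin substrate converted by enzyme to luciferin, read by luminescence proportional to activity. Enzyme-substrate mix with compound 10 min at room temperature, then NADPH regeneration 1 h before detection reagent.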

[10] = target: Cytochrome P450 2C9 (Homo sapiens) (UniProt P11712); assay: Cytochrome P450 family 2 subfamily C member 9 (CYP2C9) small molecule antagonists: luciferase biochemical (cell-free) qHTS assay (AID 1645842; active = well fitted curve in the direction sought with a large enough effect in the repeat runs; an effect the other way counts as inactive or inconclusive; note: potency is the fitted concentration of half-maximal effect; nearly all actives have a fitted effect of over 55% in size)
Outline: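 P450-Glo CYP2C9 system: proluciferin substrate with enzyme in mix containing 0.4% BSA, 10 min at room temperature, then NADPH regeneration solution added and incubated 1 h at 37C. Detection reagent stopped reaction; luminescence read after 20 min as RLU.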

[11] = target: Calcium and integrin-binding protein 1 (Homo sapiens) (UniProt Q99828); assay: Confirmatory qHTS for Identification of Calcium Integrin Binding Protein 1 (CIB1) Competitor (AID 1508617); note: nearly all actives have a fitted effect of over 65% in size
Outline: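 Binding competition between test compounds and fluorescent alphaIIb peptide for 1 uM CIB1-GST is monitored by FP at 480/540 nm. Final compound range is up to 114 uM; unlabeled peptide serves as reference competitor.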

[12] = target: N-terminal Xaa-Pro-Lys N-methyltransferase 1 (Homo sapiens) (UniProt Q9BV86); assay: Confirmatory qHTS for Inhibitors of N-terminal methyltransferase 1 (NTMT1): MTaseGlo Assay (AID 1645874); note: potency is the fitted concentration of half-maximal effect; nearly all actives have a fitted effect of over 65% in size
Outline: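 Room-temperature NTMT1 reaction, 30 min, with 100 uM SAM and 1 uM SPKRIA substrate; enzyme 125 nM. Read-out: MTase-Glo luminescence, normalized to no-enzyme and DMSO controls.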

Single-stranded DNA cytosine deaminase (Homo sapiens), sequence (Q9GZX7 whole entry, looked up): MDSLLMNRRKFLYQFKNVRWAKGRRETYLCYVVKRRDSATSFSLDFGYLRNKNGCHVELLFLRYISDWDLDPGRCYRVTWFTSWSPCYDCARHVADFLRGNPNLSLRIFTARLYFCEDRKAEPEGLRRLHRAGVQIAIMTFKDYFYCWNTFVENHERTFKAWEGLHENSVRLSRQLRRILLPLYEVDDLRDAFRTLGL
Calcium and integrin-binding protein 1 (Homo sapiens), sequence (Q99828 whole entry, looked up): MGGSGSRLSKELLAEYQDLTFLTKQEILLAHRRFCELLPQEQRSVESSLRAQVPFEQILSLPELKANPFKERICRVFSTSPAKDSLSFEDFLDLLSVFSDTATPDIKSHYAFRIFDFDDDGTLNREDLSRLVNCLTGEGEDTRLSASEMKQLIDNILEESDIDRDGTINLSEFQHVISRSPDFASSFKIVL
Cytochrome P450 2C9 (Homo sapiens), sequence (P11712 whole entry, looked up): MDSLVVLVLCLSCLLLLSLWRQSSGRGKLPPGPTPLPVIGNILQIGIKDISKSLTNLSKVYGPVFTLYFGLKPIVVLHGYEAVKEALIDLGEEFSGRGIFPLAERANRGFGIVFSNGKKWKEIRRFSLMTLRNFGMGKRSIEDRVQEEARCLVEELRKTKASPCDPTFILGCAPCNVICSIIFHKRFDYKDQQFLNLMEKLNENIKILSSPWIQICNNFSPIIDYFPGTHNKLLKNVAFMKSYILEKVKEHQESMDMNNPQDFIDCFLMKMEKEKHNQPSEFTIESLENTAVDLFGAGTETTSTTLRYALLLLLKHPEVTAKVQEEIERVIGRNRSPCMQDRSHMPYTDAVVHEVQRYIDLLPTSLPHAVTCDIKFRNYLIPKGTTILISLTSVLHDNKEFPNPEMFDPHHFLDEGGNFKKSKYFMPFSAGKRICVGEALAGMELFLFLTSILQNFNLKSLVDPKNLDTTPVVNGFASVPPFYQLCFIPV
Papain (Carica papaya), sequence (P00784 whole entry, looked up): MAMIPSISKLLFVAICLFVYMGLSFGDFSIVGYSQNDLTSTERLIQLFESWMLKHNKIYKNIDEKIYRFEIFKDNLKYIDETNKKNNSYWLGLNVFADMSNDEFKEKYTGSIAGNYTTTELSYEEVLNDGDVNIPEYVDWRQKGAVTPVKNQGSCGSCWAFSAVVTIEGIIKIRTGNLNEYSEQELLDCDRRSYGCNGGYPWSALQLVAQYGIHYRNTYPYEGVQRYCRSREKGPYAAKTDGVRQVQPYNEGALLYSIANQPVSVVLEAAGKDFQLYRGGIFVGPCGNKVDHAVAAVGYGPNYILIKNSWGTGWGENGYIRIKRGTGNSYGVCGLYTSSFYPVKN
Cytochrome P450 2D6 (Homo sapiens), sequence (P10635 whole entry, looked up): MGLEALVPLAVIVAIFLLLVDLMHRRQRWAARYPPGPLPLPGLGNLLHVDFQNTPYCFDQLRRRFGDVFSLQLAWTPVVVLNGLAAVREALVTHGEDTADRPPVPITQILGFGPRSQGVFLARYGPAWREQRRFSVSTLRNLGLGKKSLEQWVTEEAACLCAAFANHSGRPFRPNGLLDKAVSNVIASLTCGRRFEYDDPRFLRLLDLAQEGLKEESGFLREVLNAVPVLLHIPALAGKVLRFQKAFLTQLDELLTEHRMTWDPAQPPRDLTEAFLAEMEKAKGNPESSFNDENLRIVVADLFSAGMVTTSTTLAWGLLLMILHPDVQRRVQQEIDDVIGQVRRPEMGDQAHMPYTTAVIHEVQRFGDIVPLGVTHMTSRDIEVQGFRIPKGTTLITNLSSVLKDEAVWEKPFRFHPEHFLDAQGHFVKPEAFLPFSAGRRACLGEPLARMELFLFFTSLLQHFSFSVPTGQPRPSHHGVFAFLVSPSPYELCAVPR
N-terminal Xaa-Pro-Lys N-methyltransferase 1 (Homo sapiens), sequence (Q9BV86 whole entry, looked up): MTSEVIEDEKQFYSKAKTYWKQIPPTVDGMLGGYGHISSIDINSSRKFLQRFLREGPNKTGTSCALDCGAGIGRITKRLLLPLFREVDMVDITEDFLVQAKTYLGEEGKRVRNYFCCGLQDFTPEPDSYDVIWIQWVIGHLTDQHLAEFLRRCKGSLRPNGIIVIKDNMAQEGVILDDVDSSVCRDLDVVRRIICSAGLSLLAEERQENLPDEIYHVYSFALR

## CCCCCN(C)CCC(O)(P(=O)(O)O)P(=O)(O)O
[1]
  outcome: inactive
[2]
  Potency: inactive
[3]
  outcome: inactive
[4]
  Potency: inactive
[5]
  Potency: inactive
[6]
  outcome: inactive [at 4.96 µM]
[7]
  activity change, negative = cell killing: 7.25% [at 4.96 µM]

## CO[C@H]1C[C@@H]2CC[C@@H](C)[C@@](O)(O2)C(=O)C(=O)N2CCCC[C@@H]2C(=O)O[C@H]([C@H](C)C[C@@H]2CC[C@H](OC(=O)C(C)(CO)CO)[C@H](OC)C2)CC(=O)[C@H](C)C=C(C)[C@@H](O)[C@@H](OC)C(=O)[C@H](C)C[C@H](C)C=CC=CC=C1C
[4]
  Potency: inactive

## O=C(O)C=Cc1ccc(O)c(O)c1
[4]
  Potency: inactive

## CC[C@H]1OC(=O)[C@H](C)C(=O)[C@H](C)[C@@H](O[C@H]2O[C@H](C)C[C@H](N(C)C)[C@@H]2O)[C@](C)(OC)C[C@@H](C)C(=O)[C@H](C)[C@H]2N(CCCCn3cnc(-c4cccnc4)c3)C(=O)O[C@]12C
[4]
  Potency: inactive

## Cc1c[nH]c(C=C2C(=O)Nc3ccccc32)c1CCC(=O)O
[4]
  Potency: inactive

## COc1ccc(Cc2nccc3cc(OC)c(OC)cc23)cc1OC
[1]
  outcome: inactive
[2]
  Potency: inactive
[8]
  outcome: inactive
Papain (Carica papaya)
  outcome: inactive

## O=c1cc(-c2ccc(O)cc2)oc2cc(O)cc(O)c12
[1]
  outcome: inactive
[2]
  Potency: inactive
[3]
  outcome: inactive
[8]
  outcome: inactive
[4]
  Potency: inactive
[5]
  Potency: inactive
[9]
  Potency: 12 µM (active)
[10]
  Potency: 21.3 µM (active)
Papain (Carica papaya)
  outcome: inactive
[6]
  Potency: 5.9 µM (active)
[7]
  Potency: 4.68 µM (active)

## O=C(O)c1c(Cl)c(Cl)c(Cl)c(Cl)c1-c1c2cc(I)c(=O)c(I)c-2oc2c(I)c(O)c(I)cc12
[11]
  Potency: inactive
[5]
  Potency: inactive
[9]
  Potency: 4.25 µM (active)
[10]
  Potency: 10.7 µM (active)
[12]
  Potency: 9.55 µM (active)
[7]
  Potency: 9.34 µM (active)

— PubChem BioAssay (NCATS)
